# Source: PubChem BioAssay (NCATS)
# Records with an inconclusive call do not appear. Entries that show only a call come without a potency. Activity calls are given as the source filed them. The call rests on the fitted dose curve; in most records, active means well fitted curve in the direction sought with a large enough effect; inconclusive means small, poorly fitted or top-dose-only effect, or another doubt; inactive means no such curve, though single readings can be large; an effect the other way counts as inactive or inconclusive.
# Legend:
# [1] = qHTS of pediatric cancer cell lines to identify multiple opportunities for drug repurposing: Confirmatory screen for LAN-5 cells (AID 1347113); conditions: LAN-5 neuroblastoma cell viability; further: potency means the concentration at half of the fitted maximal effect; nearly all actives have a fitted effect of over 65% in size
# In short: (§1)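 Viability after 48 h compound treatment at 37C, 500-1,000 cells/well, read as ATP luminescence with CellTiter-Glo. Primary screens used 11-point (MIPE, 0.78 nM-46 µM) or 8-point (NPC, 0.59 nM-46 µM) final concentrations; follow-up screens used 11-point dilutions.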
# [2] = qHTS of pediatric cancer cell lines to identify multiple opportunities for drug repurposing: Confirmatory screen for DAOY cells (AID 1347114); conditions: DAOY medulloblastoma cells viability, cytotoxicity qHTS; further: potency means the concentration at half of the fitted maximal effect; nearly all actives have a fitted effect of over 65% in size
# In short: (§2)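 Viability measured as metabolically active cells via CellTiter-Glo luminescence following 48 hours of compound exposure, 11-point dilutions in confirmatory testing. 500-1,000 cells/well plated 5 hours before dosing; controls were DMSO and 2.3 µM bortezomib.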
# [3] = qHTS of pediatric cancer cell lines to identify multiple opportunities for drug repurposing: Confirmatory screen for NB-EBc1 cells (AID 1347115); conditions: NB-EBc1 neuroblastoma cells, viability (cytotoxicity);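 further: potency means the concentration at half of the fitted maximal effect; cells exposed to compound for 48 h before the viability read; nearly all actives have a fitted effect of over 45% in size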
# In short: as §1
# [4] = qHTS of pediatric cancer cell lines to identify multiple opportunities for drug repurposing: Confirmatory screen for SJ-GBM2 cells (AID 1347116); conditions: SJ-GBM2 glioblastoma cells, viability; further: potency means the concentration at half of the fitted maximal effect; nearly all actives have a fitted effect of over 60% in size
# In short: as §2
# [5] = qHTS of pediatric cancer cell lines to identify multiple opportunities for drug repurposing: Confirmatory screen for BT-37 cells (AID 1347117); conditions: BT-37 pediatric cancer cells, viability; further: potency means the concentration at half of the fitted maximal effect; nearly all actives have a fitted effect of over 55% in size
# In short: as §1
# [6] = qHTS of pediatric cancer cell lines to identify multiple opportunities for drug repurposing: Confirmatory screen for TC32 cells (AID 1347118); conditions: TC32 Ewing sarcoma cells viability qHTS;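 further: potency means the concentration at half of the fitted maximal effect; cells exposed to compound for 48 h before the read; nearly all actives have a fitted effect of over 65% in size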
# In short: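 TC32 cells, 500-1,000/well in growth medium, compound-treated 48 h at 37 °C; viability from CellTiter-Glo luminescence. Primary screen: MIPE 11-point (0.78 nM–46 µM final), NPC 8-point (0.59 nM–46 µM final); confirmatory at 11-point dilutions.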
# [7] = qHTS of pediatric cancer cell lines to identify multiple opportunities for drug repurposing: Confirmatory screen for MG 63 (6-TG R) cells (AID 1347119); conditions: MG-63 (6-TG resistant) osteosarcoma viability; further: potency means the concentration at half of the fitted maximal effect; nearly all actives have a fitted effect of over 55% in size
# In short: as §1
# [8] = qHTS of pediatric cancer cell lines to identify multiple opportunities for drug repurposing: Confirmatory screen for control Hh wild type fibroblast cells (AID 1347121); conditions: viability qHTS; further: potency means the concentration at half of the fitted maximal effect; nearly all actives have a fitted effect of over 70% in size
# In short: as §1
# [9] = qHTS of pediatric cancer cell lines to identify multiple opportunities for drug repurposing: Confirmatory screen for U-2 OS cells (AID 1347122); conditions: U-2 OS osteosarcoma cell viability; further: potency means the concentration at half of the fitted maximal effect; nearly all actives have a fitted effect of over 65% in size
# In short: as §1
# [10] = qHTS of pediatric cancer cell lines to identify multiple opportunities for drug repurposing: Confirmatory screen for Rh41 cells (AID 1347123); conditions: Rh41 rhabdomyosarcoma cells, viability/cytotoxicity qHTS;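 further: potency means the concentration at half of the fitted maximal effect; 48 h compound exposure; nearly all actives have a fitted effect of over 60% in size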
# In short: as §1
# [11] = qHTS of pediatric cancer cell lines to identify multiple opportunities for drug repurposing: Confirmatory screen for RD cells (AID 1347124); conditions: RD rhabdomyosarcoma cell viability
# In short: as §1
# [12] = qHTS of pediatric cancer cell lines to identify multiple opportunities for drug repurposing: Confirmatory screen for Rh18 cells (AID 1347125); conditions: Rh18 rhabdomyosarcoma cells, viability; further: potency means the concentration at half of the fitted maximal effect; nearly all actives have a fitted effect of over 55% in size
# In short: as §1
# [13] = qHTS of pediatric cancer cell lines to identify multiple opportunities for drug repurposing: Confirmatory screen for Rh30 cells (AID 1347126); conditions: Rh30 rhabdomyosarcoma cell viability; further: potency means the concentration at half of the fitted maximal effect; nearly all actives have a fitted effect of over 55% in size
# In short: as §1
# [14] = qHTS of pediatric cancer cell lines to identify multiple opportunities for drug repurposing: Confirmatory screen for Saos-2 cells (AID 1347127); conditions: Saos-2 osteosarcoma cell viability; further: potency means the concentration at half of the fitted maximal effect; nearly all actives have a fitted effect of over 60% in size
# In short: as §1
# [15] = qHTS of pediatric cancer cell lines to identify multiple opportunities for drug repurposing: Confirmatory screen for OHS-50 cells (AID 1347128); conditions: OHS-50 osteosarcoma cells viability
# In short: as §1
# [16] = qHTS of pediatric cancer cell lines to identify multiple opportunities for drug repurposing: Confirmatory screen for SK-N-SH cells (AID 1347129); conditions: SK-N-SH neuroblastoma cell viability;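 further: potency means the concentration at half of the fitted maximal effect; cells exposed to compound for 48 h before viability read; nearly all actives have a fitted effect of over 60% in size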
# In short: as §1
# [17] = target: Furin (Homo sapiens) (UniProt P09958); assay: Furin counterscreen qHTS for Zika virus inhibitors (AID 1347149); conditions: furin enzymatic counterscreen, fluorogenic substrate; series mostly up to 57.5 µM; further: potency means the concentration at half of the fitted maximal effect; nearly all actives have a fitted effect of over 70% in size
# Furin (Homo sapiens), sequence (P09958 whole entry, looked up): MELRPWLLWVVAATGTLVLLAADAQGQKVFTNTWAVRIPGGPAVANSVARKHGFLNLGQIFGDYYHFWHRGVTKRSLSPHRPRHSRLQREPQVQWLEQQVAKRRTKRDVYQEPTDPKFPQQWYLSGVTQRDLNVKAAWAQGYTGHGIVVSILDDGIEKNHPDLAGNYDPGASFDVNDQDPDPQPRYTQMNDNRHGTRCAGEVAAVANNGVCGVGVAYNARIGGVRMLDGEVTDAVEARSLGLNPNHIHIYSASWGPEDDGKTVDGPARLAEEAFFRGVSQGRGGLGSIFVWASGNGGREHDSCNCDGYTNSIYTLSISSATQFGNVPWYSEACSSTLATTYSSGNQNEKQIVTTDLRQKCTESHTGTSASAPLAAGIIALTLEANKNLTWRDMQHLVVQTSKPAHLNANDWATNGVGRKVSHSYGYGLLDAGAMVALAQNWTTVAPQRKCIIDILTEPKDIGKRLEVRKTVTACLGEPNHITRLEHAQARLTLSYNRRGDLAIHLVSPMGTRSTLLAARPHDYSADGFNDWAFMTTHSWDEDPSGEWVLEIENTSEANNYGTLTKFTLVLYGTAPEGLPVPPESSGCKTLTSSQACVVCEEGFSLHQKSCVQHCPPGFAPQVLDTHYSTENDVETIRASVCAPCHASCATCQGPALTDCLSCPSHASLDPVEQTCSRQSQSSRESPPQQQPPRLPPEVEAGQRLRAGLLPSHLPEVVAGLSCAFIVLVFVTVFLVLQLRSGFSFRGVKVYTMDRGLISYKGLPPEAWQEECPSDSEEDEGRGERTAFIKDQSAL
# In short: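 Fluorogenic cleavage of BOC-RVRR-AMC (2 microM final, Km ~15 µM) was monitored (ex 340, em 450 nm) at 37C after 15 min RT preincubation of 5 nM furin with compounds in HEPES pH 7.0 buffer with CaCl2 and Triton X-100. Percent inhibition was fitted to a 4-parameter Hill curve.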
# [18] = tested on: Zika virus NS2B-NS3 protease (linked construct); assay: Confirmatory screen NINDS AMC qHTS for Zika virus inhibitors (AID 1347152); conditions: Purified linked NS2B-NS3, AMC substrate fluorescence; series mostly up to 56.6 µM; further: potency means the concentration at half of the fitted maximal effect; nearly all actives have a fitted effect of over 70% in size
# In short: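 Linked NS2B-NS3 protease, 1 nM, in 10 mM Tris-HCl pH 8.0, 0.01% Tween 20; compounds preincubated 15 min at room temperature. Nle-KRR-AMC 10 microM (Km 18.3 µM); 15-min fluorescence change (340/450 nm) fitted to 4-parameter Hill.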
# [19] = target: N-terminal Xaa-Pro-Lys N-methyltransferase 1 (Homo sapiens) (UniProt Q9BV86); assay: qHTS Assay for Inhibitors of N-terminal methyltransferase 1 (NTMT1): LOPAC validation of the NTMT1 SAHH-coupled ThioGlo3 Assay (AID 1347143); conditions: recombinant NTMT1, SAHH-coupled ThioGlo3 fluorescence; series mostly up to 114 µM;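 further: SAH from peptide methylation measured as thiol fluorescence via SAHH coupling and ThioGlo3; nearly all actives have a fitted effect of over 70% in size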; further: potency means the concentration at half of the fitted maximal effect
# N-terminal Xaa-Pro-Lys N-methyltransferase 1 (Homo sapiens), sequence (Q9BV86 whole entry, looked up): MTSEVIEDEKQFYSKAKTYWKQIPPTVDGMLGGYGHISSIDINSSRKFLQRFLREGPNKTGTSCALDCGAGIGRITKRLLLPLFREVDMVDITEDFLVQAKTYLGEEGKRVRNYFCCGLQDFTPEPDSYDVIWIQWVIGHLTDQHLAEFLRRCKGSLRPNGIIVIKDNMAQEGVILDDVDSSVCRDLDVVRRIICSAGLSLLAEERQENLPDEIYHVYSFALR
# In short: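 Recombinant human NTMT1 (125nM) was pre-incubated 1 min at room temperature with compounds over a concentration range, then a mix of 100uM SAM, 10uM SAHH and 15uM ThioGlo3 (concentrations in added reagent) was added. ThioGlo3 fluorescence (ex 340/em 450nm) after 30 min was normalized to the initial reading.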
# [20] = tested on: Zika virus NS2B-NS3 protease (unlinked); assay: Optimization of GU AMC qHTS for Zika virus inhibitors: Unlinked NS2B-NS3 protease assay (AID 1347151); conditions: recombinant ZIKV NS2B-NS3 protease, fluorogenic AMC substrate; series mostly up to 52.5 µM; further: nearly all actives have a fitted effect of over 80% in size
# In short: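 Noncovalent NS2B hydrophilic domain–NS3 protease complex (25 nM final) in 10 mM Tris-HCl pH 8.0, 0.01% Tween 20; AMC substrate, room temperature 15 min (~20% conversion); fluorescence change normalized, 4-parameter Hill fit.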
compound,measurement,setting,value
C[CH2][Hg][S]c1ccccc1C(=O)O,Potency,[1],4.65 µM (active)
same,Potency,[2],3.29 µM (active)
same,Potency,[3],7.37 µM (active)
same,Potency,[4],7.37 µM (active)
same,Potency,[5],8.27 µM (active)
same,Potency,[6],2.93 µM (active)
same,Potency,[7],5.22 µM (active)
same,Potency,[8],16.5 µM (active)
same,Potency,[9],8.27 µM (active)
same,Potency,[10],1.17 µM (active)
same,Potency,[11],7.37 µM (active)
same,Potency,[12],16.5 µM (active)
same,Potency,[13],4.14 µM (active)
same,Potency,[14],2.93 µM (active)
same,Potency,[15],9.27 µM (active)
same,Potency,[16],5.26 µM (active)
O=c1ccc2[nH]cc(C3=CCNCC3)c2[nH]1,Potency,[17],24.1 µM (active)
same,Potency,[18],24.1 µM (active)
COc1ccc2c(c1)C13CCCCC1C(C2)N(C)CC3 (configuration not stated),Potency,[19],inactive
same,Potency,[20],inactive
CN1CCc2cccc(Cl)c2CC1,Potency,[19],inactive
same,Potency,[20],inactive
CP(=O)(O)C1=CCNCC1,Potency,[19],inactive
same,Potency,[20],inactive
CCCC[N+]1(C)C2CC(OC(=O)[C@H](CO)c3ccccc3)CC1C1OC12 (some centres not stated),Potency,[19],inactive
same,Potency,[20],inactive
NCCc1ccc(S(=O)(=O)F)cc1,Potency,[19],inactive
same,Potency,[20],inactive
C[C@H](N)CN1CCc2ccc(Br)cc21,Potency,[19],inactive
same,Potency,[20],inactive
C[N+](C)(C)CCOC(=O)CBr,Potency,[19],inactive
same,Potency,[20],inactive
C[N+]1(C)CCN(c2ccccc2)CC1,Potency,[19],28.2 µM (active)
same,Potency,[20],inactive
CC(N)c1cccc(Cl)c1Cl (configuration not stated),Potency,[19],inactive
same,Potency,[20],inactive
[Cl-].[Cl][Pt].[NH2-].[NH2-].c1ccncc1,Potency,[19],7.08 µM (active)
same,Potency,[20],inactive
NCCCP(=O)(O)O,Potency,[19],inactive
same,Potency,[20],inactive
N[C@@]1(C(=O)O)CC[C@@H](C(=O)O)C1,Potency,[19],inactive
same,Potency,[20],inactive
